Test results as given in PubChem BioAssay (NCATS).
Records with an inconclusive call do not appear. Where a call stands in place of a potency, no number is given. A number with no mark means an inactive call. Activity calls are given as the source filed them. Calls follow the shape of the dose curve; as a rule, active = well fitted curve in the direction sought with a large enough effect; inconclusive = small, poorly fitted or top-dose-only effect, or another doubt; inactive = no such curve, though single readings can be large; an effect the other way counts as inactive or inconclusive. Numbered stars: 1 amine (or outer) side, 2 acyl side, 3 side chain; on linkers, the order of the positions; unused ones are H or OH. Bridge positions count the residues as written; N and C are the ends. Square brackets hold non-standard residues; d marks the D form. Peptide text beside a SMILES is read from it. ξ: configuration not given here. Phe(3R-OH) = O=C([C@@H](N[*:1])[C@H](O[*:3])c1ccccc1)[*:2]; NMeTrp(4-OMe) = CN[C@@H](Cc1c[nH]c2cccc(OC)c12)C(=O)O; ξThr(3R)(O-yl) = C[C@@H](O[*:3])C(N[*:1])C(=O)[*:2]; NMeThr(3ξ) = CN[C@H](C(=O)O)C(C)O; NMeL = CN[C@@H](CC(C)C)C(=O)O; NMeV = CN[C@H](C(=O)O)C(C)C; ξIle = CC[C@H](C)C(N)C(=O)O; ξV = CC(C)C(N)C(=O)O

Key:
[1] = U-118MG Cancer Cell Toxicity qHTS against the NCATS CANVASS Library (AID 1347351); also: potency is read from the fitted curve at half-maximal effect
In short: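 Quantitative HTS format: an 11-concentration series was applied to 1000 cells/well following a 4-hour attachment. Cultures ran 72 hours before ATP luminescence detection by CellTiter-Glo.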

[2] = A2780 Cisplatin Sensitive Ovarian Cancer Cell Toxicity qHTS against the NCATS CANVASS Library (AID 1347353); also: nearly all actives have a fitted effect of over 60% in size; also: potency is read from the fitted curve at half-maximal effect
In short: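 750 cells/well, 4 h settle; 11-pt cpd titration; 72 h, 37 °C, 5% CO2; ATPLite 10 min RT; luminescence read.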

[3] = UWB1.289-WTBRCA1 Cancer Cell Toxicity qHTS against the NCATS CANVASS Library (AID 1347354); also: potency is read from the fitted curve at half-maximal effect
In short: (§1)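 1000 cells/well, 4 h pre-incubation 37 °C/5% CO2; 11-pnt titration; 72 h; CellTiter-Glo 15 min RT, luminescence.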

[4] = HEK-293 Cancer Cell Toxicity qHTS against the NCATS CANVASS Library (AID 1347355); also: nearly all actives have a fitted effect of over 65% in size; also: potency is read from the fitted curve at half-maximal effect; as to outcome: series mostly up to about 46 µM
In short: as §1

[5] = HPAF-II 12hr Apoptosis Induction qHTS against the NCATS CANVASS Library (AID 1347358)
In short: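 Caspase-Glo 3/7 luminescence (DEVD substrate) reports caspase activity in HPAF-II cells after 12 h compound treatment at 37 degrees C. Compounds were tested in an 11-point series. Doxorubicin served as control.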

[6] = test system: NAD(P)H diaphorase (Clostridium kluyveri); assay: Diaphorse counterscreen qHTS: Assay Interference Panel against the NCATS CANVASS Library (AID 1347362)
In short: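 Counterscreen for coupling-enzyme interference: resorufin fluorescence from resazurin/NADH turnover, read after 5 min at room temperature. Compounds were tested over an 11-point series after 15 min dark preincubation with diaphorase in PBS-Tween.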

[7] = KB-8-5-11 Cancer Cell Toxicity qHTS against the NCATS CANVASS Library (AID 1347364); also: nearly all actives have a fitted effect of over 75% in size; also: potency is read from the fitted curve at half-maximal effect
In short: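 CellTiter-Glo luminescence after 72 h exposure; 500 KB-8-5-11 cells/well, DMEM/10% FBS, 37C, 5% CO2; compounds in 11-pt qHTS. Follow-up confirmation included medium with 1uM tariquidar.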

[8] = SDT Cancer Cell Toxicity qHTS against the NCATS CANVASS Library (AID 1347365); also: nearly all actives have a fitted effect of over 60% in size; also: potency is read from the fitted curve at half-maximal effect
In short: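 Luminescent ATP read-out (CellTiterGlo) after 72 hr compound exposure of dog glioma SDT cells, 500 per well. Eleven-point titrations; bortezomib titration run alongside as control.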

[9] = G06 Cancer Cell Toxicity qHTS against the NCATS CANVASS Library (AID 1347368); also: nearly all actives have a fitted effect of over 60% in size; also: potency is read from the fitted curve at half-maximal effect
In short: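 ATP luminescence (CellTiterGlo) readout of cytotoxicity. Canine G06 glioma cells, 500/well, 72 hr incubation at 37C with compounds; bortezomib titration served as control.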

[10] = biological target: Nuclear receptor subfamily 1 group I member 3 (Homo sapiens) (UniProt Q14994); assay: qHTS for Constitutive Androstane Receptor (CAR) Antagonist screened against the NCATS CANVASS Library (AID 1347372);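 also: cells stimulated with 50 nM CITCO agonist so inhibition reflects antagonism; series mostly up to about 46 µM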
In short: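 Antagonist mode: compound added alongside 50 nM CITCO to HepG2-hCAR-CYP2B6 reporter cells, 24hr at 37C. Viability by CellTiter-Fluor fluorescence, then CAR-driven luciferase by ONE-Glo luminescence.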

[11] = qHTS for Hypoxia signaling pathway (HIF-1) antagonists against the NCATS CANVASS Library (AID 1347374); also: nearly all actives have a fitted effect of over 60% in size; also: potency is read from the fitted curve at half-maximal effect
In short: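 Beta-lactamase reporter under HRE control in ME-180 cells; CoCl2 stimulus (60 uM solution as added), compounds 11-pt qHTS, 17 h 37C. CCF4 dye 2 h RT, 460/530 nm emission. CellTiter-Glo viability in same wells.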

[12] = qHTS for Hypoxia signaling pathway (HIF-1) agonists against the NCATS CANVASS Library (AID 1347375); also: potency is read from the fitted curve at half-maximal effect
In short: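 Read-out: beta-lactamase FRET (CCF4-AM, ex 405, em 460 and 530 nm) after 2 h at room temperature. ME-180 cells stably carrying HRE-bla were treated 17 h at 37C with compounds in an 11-point concentration series.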

[13] = DH5-alpha competent E. coli microbial cell viability qHTS against the NCATS CANVASS Library (AID 1347377); conditions: outcome: dose series up to 46.1 µM unless noted
In short: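 Luminescent ATP read-out (BacTiter-Glo, 20 min RT) after overnight 37C culture of DH5-alpha E. coli with compounds; daunomycin control at 0.2 nM–9.2 uM final.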

[14] = qHTS for H2AX Agonists against the NCATS CANVASS Library (AID 1347378); also: potency is read from the fitted curve at half-maximal effect
In short: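 Phospho-H2AX (S139) in CHO-K1 lysates measured by HTRF, reported as 665/615 nm emission ratio after 24 hr antibody incubation at room temperature. Cells were first treated with a compound series for 3 hr at 37C (0.76% DMSO final).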

[15] = Cytotoxicity qHTS for assessment of Hepg2 cells membrane integrity screened against the NCATS CANVASS Library (AID 1347387)
In short: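 LDH release read by fluorescence (560 nm ex/590 nm em) after CytoTox-ONE addition and 10 min RT; signal tracks lysed cells. HepG2, 2000 cells/well, plated overnight; compound 5 hr, 37C, 5% CO2, final 0.59 nM - 46 uM, 11 points.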

[16] = qHTS for Activators of p53 Stress Response Pathway screened against the NCATS CANVASS Library (AID 1347388)
In short: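 Beta-lactamase reporter driven by p53 response elements in HCT-116 cells, read as the 460 nm/530 nm emission ratio after CCF4 loading, following 16 h of exposure to an 11-point series. Cell viability was measured in the same wells by CellTiter-Glo luminescence.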

[17] = qHTS assay for small molecule disruptors of mitochondrial membrane potential screened against the NCATS CANVASS Library (AID 1347389); also: nearly all actives have a fitted effect of over 60% in size; also: potency is read from the fitted curve at half-maximal effect
In short: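 Red/green fluorescence ratio read-out: J-aggregates ex 540/em 590 nm, monomers ex 490/em 535 nm. HepG2, 1 hr compound treatment, then 30 min Mito-MPS dye at 37C. 11-pt qHTS concentration series.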

[18] = Secretion counterscreen for inhibitors of the SERCaMP assay screened against the NCATS CANVASS Library (AID 1347390);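 also: light from luciferase secreted into medium read as a measure of general secretion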; also: potency is read from the fitted curve at half-maximal effect
In short: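 Counterscreen for secretory-pathway interference: after 4 h attachment, SH-SY5Y-GLuc cells were exposed 20 hours to compounds (final 0.001 - 77 uM), then coelenterazine added and GLuc luminescence recorded; Brefeldin A served as control.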

[19] = Viability qHTS for inhibitors of the SERCaMP assay screened against the NCATS CANVASS Library (AID 1347400); also: nearly all actives have a fitted effect of over 70% in size; also: potency is read from the fitted curve at half-maximal effect
In short: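 CellTiter-Glo luminescence readout after 48 h compound exposure (11-pnt qHTS series) of SH-SY5Y-GLuc SERCaMP MJH297 cells seeded at 1000 cells/well; bortezomib positive control.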

[20] = qHTS for inhibitors of ER calcium dysfunction: SERCaMP assay screened against the NCATS CANVASS Library (AID 1347393); also: nearly all actives have a fitted effect of over 40% in size; also: potency is read from the fitted curve at half-maximal effect
In short: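 Thapsigargin-induced ER calcium depletion drives GLuc-SERCaMP secretion from SH-SY5Y cells; compounds given 16 h beforehand were scored by lowered coelenterazine luminescence after 4 h challenge.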

Chain of Nuclear receptor subfamily 1 group I member 3 (Homo sapiens) (Q14994 whole entry, looked up): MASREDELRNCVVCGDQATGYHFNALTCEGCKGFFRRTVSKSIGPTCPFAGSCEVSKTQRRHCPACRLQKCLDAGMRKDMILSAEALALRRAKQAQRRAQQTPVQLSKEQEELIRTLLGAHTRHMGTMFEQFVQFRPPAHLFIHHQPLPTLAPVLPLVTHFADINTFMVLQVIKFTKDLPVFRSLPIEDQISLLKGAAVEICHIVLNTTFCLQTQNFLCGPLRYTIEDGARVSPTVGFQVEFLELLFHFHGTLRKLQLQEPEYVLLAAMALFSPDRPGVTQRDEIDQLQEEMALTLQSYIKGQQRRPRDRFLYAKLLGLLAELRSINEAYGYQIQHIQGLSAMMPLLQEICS

SMILES	Potency [1]	Potency [2]	Potency [3]	Potency [4]	Potency [5]	Potency [6]	Potency [7]	Potency [8]	Potency [9]	Potency [10]	Potency [11]	Potency [12]	outcome [13]	Potency [14]	outcome [15]	Potency [16]	Potency [17]	Potency [18]	Potency [19]	Potency [20]
C=C[C@]1(C)CC[C@@H]([C@H](C)C(=O)/C=C/C(C)C)O1	inactive	inactive	inactive	inactive	inactive	inactive	inactive	inactive	inactive	inactive	inactive	inactive	inactive	inactive	inactive	inactive	inactive	inactive	inactive	
CC[C@H](C)C(NC(=O)[C@@H](NC)C(C)C)C(=O)NC1C(=O)N(C)[C@@H](C(C)O)C(=O)N[C@@H](C(C)C)C(=O)N(C)[C@@H](CC(C)C)C(=O)NC(C(C)C)C(=O)N(C)[C@@H](C(C)C)C(=O)N(C)[C@@H](Cc2c[nH]c3cccc(OC)c23)C(=O)N[C@@H](C(C)C)C(=O)N[C@@H]([C@H](O)c2ccccc2)C(=O)N[C@@H](C(C)C)C(=O)O[C@@H]1C (stereo partly drawn) (H-[NMeV][ξIle][ξThr(3R)(O-yl)][NMeThr(3ξ)]V[NMeL][ξV][NMeV][NMeTrp(4-OMe)]V[Phe(3R-OH)]V; ester 3-C)	inactive	inactive	inactive	inactive	inactive	inactive	inactive				inactive	inactive	inactive	inactive	inactive	inactive	inactive	inactive	inactive	27.2 µM (active)
C[C@H]1C[C@@H]([C@@H]2CC[C@]34O[C@H](CC[C@@]35C[C@H](C)C(=O)O5)CN24)OC1=O	inactive	inactive	inactive	inactive	inactive	inactive	inactive	inactive	inactive	inactive	inactive	inactive	inactive	inactive	inactive	inactive	inactive		inactive	inactive
C/C=C/c1cc(OC)c2c(c1)[C@@H](C)[C@H](c1ccc(O)c(OC)c1)O2	inactive	inactive	inactive	inactive	inactive	inactive	inactive	inactive		inactive	inactive	inactive	inactive	inactive	inactive	inactive	inactive	inactive	inactive	24.3 µM (active)
Oc1ccc(/C=C2/c3cc(O)cc(O)c3C(c3ccc(O)cc3)[C@H]2c2cc(O)cc(O)c2)cc1 (stereo partly specified)	inactive	inactive		inactive	inactive	inactive	inactive	inactive	inactive	inactive	inactive	inactive	inactive	inactive	inactive	inactive	inactive	inactive	inactive	inactive
CC1=CC2=C[C@H](C)C[C@@]23OC(=C(C)C3=O)CC(C)(C)/C=C/C1=O	0.749 µM (active)	0.209 µM (active)	11.8 µM (active)	0.526 µM (active)	inactive	inactive	2.09 µM (active)	0.662 µM (active)	0.833 µM (active)	inactive	0.265 µM (active)	5.29 µM (active)	inactive	1.72 µM (active)		inactive	5.24 µM (active)	1.93 µM (active)	1.52 µM (active)	inactive
O=C(O)CC1OC(=O)c2c(O)cccc21 (stereo unspecified)	inactive	inactive	inactive		inactive	inactive	inactive	0.0132 µM (active)		inactive	inactive	inactive	inactive	inactive	inactive	inactive	inactive	inactive	inactive	inactive
C=C1C[C@@]23C=CC(=O)[C@@](C)(CCC(=O)Nc4c(O)ccc(C(=O)O)c4O)C2C[C@@H]1CC3O (stereo partly specified)	inactive	inactive	inactive	inactive	inactive	inactive	inactive	inactive	inactive	inactive	inactive	inactive	inactive	inactive	inactive	inactive	inactive	inactive	inactive	inactive
O=Cc1ccc2n1C[C@@]1(OC2)O[C@H](CO)[C@@H](O)[C@@H]1O	inactive	inactive	inactive	inactive	inactive	inactive	inactive	inactive	inactive	inactive	inactive	inactive	inactive	inactive	inactive	inactive	inactive	inactive	inactive	inactive
C=C1/C=C\C(CCC)=C\c2csc(n2)C(C)NC(=O)C[C@@]2(CC(=O)O)CCC(=C)[C@H](C1)S2 (stereo partly specified)	inactive	inactive	inactive	inactive	inactive	inactive	inactive		inactive	inactive	inactive	inactive	inactive	inactive	inactive	inactive	inactive	inactive	inactive	inactive
CC(C)=CCC[C@@H](C)[C@@H]1CC[C@@]2(C)C[C@H]3C(C)=CC(=O)[C@@H]3/C(C=O)=C\C[C@H]12	7.49 µM (active)	3.72 µM (active)	10.6 µM (active)	9.35 µM (active)		inactive	10.5 µM (active)		16.6 µM (active)				inactive	inactive	inactive				42.8 µM (active)	inactive
